# Assay results as given in the supplement of paper PMC6522484.
# ± gives the standard deviation of the averaged measurements.
# Columns and labels:
# DLD1 [1] = test: cell viability (CellTiter-Glo) relative to plate median (fraction of plate median); higher = more viable cells; details: 5 µM; treatment time 24 h; reporter: 7TFP
# How it was run: (§1)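 Colorectal cancer cell lines stably carrying lentiviral TCF/Wnt firefly luciferase reporters (7TFP or TCF4/Wnt) were plated in 384-well plates and, 24 h later, given library compounds at a final 5 µM for 24 h. Firefly luciferase or CellTiterGlo luminescence was read on parallel plates with a Tecan F500 reader. Each well's signal was normalised to the plate median in webcellHTS2 (additive, without log transformation). Values are the mean of two independent replicates.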
# HCT116 = test: as above; details: 5 µM; treatment time 24 h; reporter: TCF4/Wnt
# How it was run: as §1
# SW480 [2] = test: as above; details: 5 µM; treatment time 24 h; reporter: 7TFP
# How it was run: as §1
# DLD1 [3] = test: TCF/Wnt firefly luciferase reporter signal relative to plate median (fraction of plate median); higher = higher Wnt reporter signal; details: 5 µM; treatment time 24 h; reporter: 7TFP
# How it was run: as §1
# SW480 [4] = test: as above; details: 5 µM; treatment time 24 h; reporter: 7TFP
# How it was run: as §1
SMILES,cell viability (DLD1 [1]),cell viability (HCT116),cell viability (SW480 [2]),TCF/Wnt firefly luciferase reporter signal (DLD1 [3]),TCF/Wnt firefly luciferase reporter signal (SW480 [4])
CCCCC1C(=O)N(c2ccccc2)N(c2ccc(O)cc2)C1=O (stereo not given),0.923 ± 0.015,0.873 ± 0.038,0.898 ± 0.028,1.21 ± 0.057,1.02 ± 0.05
CC(=O)OCC(=O)[C@@]1(O)CC[C@H]2[C@@H]3CC[C@@H]4C[C@H](O)CC[C@]4(C)[C@H]3C(=O)C[C@@]21C,0.905 ± 0.11,1 ± 0.071,0.939 ± 0.011,0.968 ± 0.036,0.885 ± 0.019
Clc1ccccc1CN1CCc2sccc2C1,0.988 ± 0.013,1.07 ± 0.05,1 ± 0.057,0.934 ± 0.036,1.01 ± 0.071
COC(=O)[C@H](c1ccccc1Cl)N1CCc2sccc2C1,1.045 ± 0.0071,0.921 ± 0.02,1.07 ± 0.028,0.853 ± 0.041,0.906 ± 0.016
CC(C)NC[C@@H](O)COc1cccc2ccccc12,1.09 ± 0.057,1.06,1.11 ± 0.11,1.01 ± 0.021,1.01 ± 0.05
"COc1cc(C(N)=O)ccc1O [4-Hydroxy-3-methoxy-benzoic acid amide, Vanillic acid amide]",0.953 ± 0.032,1.125 ± 0.0071,1.06 ± 0.014,1.06 ± 0.086,0.942 ± 0.064
N=C(N)N,0.982 ± 0.025,0.95 ± 0.16,1.02 ± 0.014,0.924 ± 0.076,1.025 ± 0.0071
Cc1ccsc1/C=C/C1=NCCCN1C,0.843 ± 0.058,0.864 ± 0.044,0.9765 ± 0.00071,1.04 ± 0.021,1 ± 0.083
COc1ccc(-c2c(O)c3c(OC)c4c(cc3oc2=O)OC(C)(C)C=C4)cc1,1.01,0.968 ± 0.088,0.9495 ± 0.0092,1.07 ± 0.014,1.07 ± 0.035
COC(C)c1cccc2nc3c(C(=O)O)cccc3nc12 (stereo not given) [Saphenic acid methylether],1.03 ± 0.052,1.13 ± 0.028,1.04 ± 0.028,0.907 ± 0.1,1.15 ± 0.14
C=CC(C1=CC(=O)C=CC1=O)c1ccccc1 (stereo not given),0.965 ± 0.064,0.884 ± 0.098,0.943 ± 0.038,0.885 ± 0.022,0.984 ± 0.037
CN(C)[C@@H]1C(O)=C(C(N)=O)C(=O)[C@@]2(O)C(O)=C3C(=O)c4c(O)ccc(Cl)c4[C@@](C)(O)[C@H]3C[C@@H]12,1.05 ± 0.028,1.1 ± 0.085,1.02 ± 0.014,1.11 ± 0.13,0.99 ± 0.0042
C[C@@H]1C(=O)O[C@H]2C[C@@]34[C@H]5C[C@@H](C(C)(C)C)[C@]36[C@@H](OC(=O)[C@@H]6O)O[C@@]4(C(=O)O5)[C@]21O,1.07 ± 0.021,1.11 ± 0.064,0.99 ± 0.015,1.15 ± 0.021,1.03 ± 0.11
CC(=O)OCC(=O)[C@@]1(O)CC[C@H]2[C@@H]3C[C@H](C)C4=CC(=O)C=C[C@]4(C)[C@H]3[C@@H](O)C[C@@]21C [6alpha-METHYLPREDNISOLONE ACETATE],1.03 ± 0.05,0.957 ± 0.22,0.994 ± 0.037,0.904 ± 0.15,0.937 ± 0.073
C=C(C)[C@@H]1C[C@H](O)[C@]2(C(=O)O)CC[C@]3(C)[C@H](C[C@H]4OC(=O)C[C@@H](O)[C@]5(C)[C@@H]4[C@@]3(C)CC[C@H]5C(=C)C)[C@@H]12 [22alpha-hydroxychiisanogenin (11)],0.883 ± 0.21,0.884 ± 0.14,0.984 ± 0.094,0.859 ± 0.2,0.922 ± 0.017
CN(C)CCc1c[nH]c2ccc(CS(=O)(=O)N3CCCC3)cc12,0.875 ± 0.04,0.929 ± 0.088,0.999 ± 0.086,1.17 ± 0.035,1.06 ± 0.088
CC1(C)S[C@@H]2[C@H](NC(=O)COc3ccccc3)C(=O)N2[C@H]1C(=O)O,1.09 ± 0.021,1.05,1.01 ± 0.023,1.1 ± 0.028,1.08 ± 0.05
CC(=O)O[C@H]1CC[C@]2(C)[C@H]3CC[C@@]4(C)[C@H](c5ccoc5)OC(=O)[C@H]5O[C@]54[C@]3(C)[C@H](OC(C)=O)C[C@H]2C1(C)C [3beta-ACETOXYDEOXODIHYDROGEDUNIN],1.03 ± 0.054,1.01 ± 0.077,0.949 ± 0.1,1.02 ± 0.061,1.04 ± 0.028
O=C(O)/C=C/C=C/c1ccccc1,0.976 ± 0.16,0.9625 ± 0.0092,0.98 ± 0.0057,0.906 ± 0.028,0.729 ± 0.071
OC(CCN1CCCCC1)(c1ccccc1)C1CC2C=CC1C2 (stereo not given),0.9145 ± 0.0021,1.01 ± 0.12,0.947 ± 0.052,0.92 ± 0.23,0.835 ± 0.028
O=C(O)c1cc2ccccc2[nH]1 [Indol-2-carboxylic acid],0.972 ± 0.097,0.92 ± 0.016,0.9215 ± 0.0064,0.8775 ± 0.005,0.955 ± 0.042
Cc1ccc(S(=O)(=O)NC(=O)NN2CCCCCC2)cc1,0.911 ± 0.047,0.918 ± 0.018,0.968 ± 0.019,0.881 ± 0.071,0.998 ± 0.031
CC1(C)O[C@H]2[C@H](O)C[C@](O)(C(N)=O)C[C@H]2O1,1.08 ± 0.035,1.17 ± 0.15,1.09 ± 0.021,1.07 ± 0.15,0.916 ± 0.055
CS(C)(=O)=O,1.01 ± 0.081,1.05 ± 0.071,0.962 ± 0.035,1.26 ± 0.071,1.05 ± 0.064
CC(CCC(=O)O)[C@H]1CCC2C3C[C@H](O)[C@@H]4C[C@H](O)CC[C@]4(C)C3CC[C@@]21C (stereo partly drawn) [alpha-HYDROXYDEOXYCHOLIC ACID],1.04 ± 0.13,1.1 ± 0.078,1.06 ± 0.014,0.947 ± 0.1,0.974 ± 0.052
COc1cc(O)c(C(C)=O)c(OC)c1,1.12 ± 0.11,1.03 ± 0.059,1.055 ± 0.0071,0.978 ± 0.19,0.983 ± 0.11
C/C=C(\CO)C(=O)O[C@H]1[C@H](O)[C@@H](C(=O)OC)O[C@@H]2C[C@H]3O[C@@H](n4cnc5c(N)ncnc54)[C@H](OC)[C@H]3O[C@]21O [Herbicidin A],1.06 ± 0.014,0.843 ± 0.045,0.982 ± 0.054,0.933 ± 0.095,0.898 ± 0.064
O=C(O)c1cc(O)ccc1O,0.954 ± 0.0099,0.999 ± 0.059,1.005 ± 0.0071,1.04 ± 0.069,1.09
Nc1nc(=O)c2c([nH]1)NCC(CNc1ccc(C(=O)N[C@@H](CCC(=O)O)C(=O)O)cc1)N2C=O (stereo not given in full),1 ± 0.085,1.03,1.01 ± 0.019,1.02 ± 0.12,1.01 ± 0.028
CCn1cc(C(=O)O)c(=O)c2cc(F)c(N3CCNCC3)cc21,0.944 ± 0.061,0.98 ± 0.18,0.926 ± 0.0014,1.19 ± 0.042,1.07 ± 0.071
